Sampled rows, rich in hits. Any-hit rate of the full collection: about 1.8%.
H9c2 protect: modulators protecting cardiomyocytes from myocardial damage; 360,000 compounds, 0.63% hits; H9c2 cardiomyocytes, H2O2 injury protection, ATPLite, 2 h; AID 588492; protection from H2O2 cell death, % at 20 µM;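 active means compounds giving at least 50% protection of heart cells from peroxide-induced death in the single-dose screen, raw or plate-pattern-corrected value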
Neddylation inh: inhibitors of human cullin neddylation; inhibition, % at 25 µM; 360,000 compounds, 0.58% hits; TR-FRET cullin neddylation, biochemical; P61081+Q13564; in the data active means inhibition above about 36%
Target sequence (P61081 whole entry, looked up): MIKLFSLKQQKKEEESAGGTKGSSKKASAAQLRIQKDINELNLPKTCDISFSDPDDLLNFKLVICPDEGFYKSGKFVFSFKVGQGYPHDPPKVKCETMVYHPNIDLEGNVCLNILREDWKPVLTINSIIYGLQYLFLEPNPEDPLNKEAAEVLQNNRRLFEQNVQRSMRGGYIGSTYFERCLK
Target sequence (Q13564 whole entry, looked up): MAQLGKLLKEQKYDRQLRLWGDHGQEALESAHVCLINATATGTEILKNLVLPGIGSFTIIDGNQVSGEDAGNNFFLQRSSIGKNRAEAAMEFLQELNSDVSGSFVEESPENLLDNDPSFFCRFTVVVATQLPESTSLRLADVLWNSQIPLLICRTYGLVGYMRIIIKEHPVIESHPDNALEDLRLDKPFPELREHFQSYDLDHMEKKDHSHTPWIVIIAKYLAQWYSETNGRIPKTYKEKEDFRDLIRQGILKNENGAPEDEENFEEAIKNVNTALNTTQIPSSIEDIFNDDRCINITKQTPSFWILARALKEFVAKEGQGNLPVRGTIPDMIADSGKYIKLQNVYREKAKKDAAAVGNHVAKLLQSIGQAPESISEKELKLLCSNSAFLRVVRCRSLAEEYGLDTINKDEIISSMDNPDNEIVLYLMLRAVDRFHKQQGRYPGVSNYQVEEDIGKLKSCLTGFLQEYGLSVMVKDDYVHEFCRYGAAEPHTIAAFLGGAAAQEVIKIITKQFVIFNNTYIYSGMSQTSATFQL
GRK2 inh: human GRK2 inhibition via aptamer displacement. 330,000 compounds, 0.59% hits. bead flow cytometry, FAM-aptamer displacement from GRK2. AID 488847. inhibition of aptamer binding, % at 10 µM;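 active means inhibition of aptamer binding above 40%, roughly 3 SD of noise, on plates passing a quality check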;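 further: median bead fluorescence of bound FAM aptamer so fluorescent compounds give negative values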
HDAC3 inh: inhibitors of human histone deacetylase 3; inhibition, % at 8.3 µM; O15379; recombinant HDAC3, fluorogenic peptide/trypsin coupled, fluorescence; 320,000 compounds, 0.15% hits; AID 2718; in the data active means inhibition above about 26%, passing the limit was not always enough; inconclusive means no clear call, values can overlap the other calls
Hits are given with their value; – = inactive; ? = inconclusive; · = no result given.

SMILES	H9c2 protect	Neddylation inh	GRK2 inh	HDAC3 inh
Cc1ccc2nc(-c3cccs3)oc(=O)c2c1	–	–	–	–
CCOC(=O)C1=c2/c(=C/c3ccncc3)c(N)c(C(=O)OC)n2C(=O)C(c2ccncc2)S1 (stereo not drawn)	55	–	–	·
CN(C(=O)Cn1nc(C(=O)O)c2ccccc2c1=O)C1(C#N)CCCCC1	56.8	–	–	–
Cc1c2c(=O)n(-c3nc4ccccc4s3)nc-2cc(O)n1Cc1ccccc1	–	41	·	·
O=C(NNC(=O)c1nc(Cl)ccc1Cl)c1ccc(F)cc1	–	–	–	–
CCc1ccc(-c2csc3ncn(CC(=O)NCc4ccco4)c(=O)c23)cc1	–	–	–	–
COc1ccc(C2CC(O)(c3ccccc3)Oc3cc(OC)c(OC)c(OC)c32)cc1 (stereo not drawn)	–	–	–	41
COc1cc(OC)c2cc(C(=O)N/N=C/c3ccccc3O)[nH]c2c1	57	–	–	–
C=CCN1CCc2c(cc(O)c(O)c2Cl)C(c2ccccc2)C1 (stereo not drawn)	76	–	–	–
CNC(=O)c1ccc(-c2sc3nc(N4CCOCC4)c4c(c3c2N)CC(C)(C)OC4)o1	97	·	–	–
COc1ccc(C(=O)[C@H]2[C@H]3C(=O)N(c4ccc(OC(C)=O)cc4)C(=O)[C@H]3C3C=CC=NN32)cc1 (stereo partly drawn)	–	–	–	–
CSc1ccc(/C=N/n2c(C)nnc2C)cc1	–	–	–	–
CCN1CCN(C(=O)c2cnn3c(C(F)F)cc(-c4ccc(C)cc4)nc23)CC1	–	48	–	–
N#Cc1nc(-c2ccco2)oc1NCc1ccco1	–	·	–	–
COCCOC(=O)N/C=C\c1nc2ccccc2c(=O)[nH]1	65	–	–	–
Cc1cc(C)c(C2=Nn3c(C)nnc3SC2C)cc1C (stereo not drawn)	–	–	–	–
CS(=O)(=O)Nc1cccc(NC(=O)c2cccc3c(-c4cccc(C(N)=O)c4)coc23)c1	54	–	·	·
O=c1c2ccccc2nc2ccccn12	–	·	–	–
O=C(c1coc(=O)c(Br)c1)N1CCC(C(O)(c2ccccc2)c2ccccc2)CC1	–	44.8	–	–
CC(/C=N/NC(=O)c1ccncc1)=C\c1ccccc1	–	–	–	–
Cc1oc2c(c1C(=O)c1ccccc1)C(=O)C(=O)c1ccccc1-2	–	–	58	–
C=CCNC(=O)c1ccc2nc(-c3ccccc3)c(-c3ccccc3)nc2c1	–	–	–	–
O=C(CCCN1C(=O)c2cccc3cccc(c23)C1=O)N1CCN(c2ccccc2)CC1	–	–	–	–
CCCCn1nc(C(=O)Oc2ccc3c(C)cc(=O)oc3c2)c2ccccc2c1=O	52	·	–	·
Cc1c(C#N)sc(C(N)=O)c1C	–	–	–	–
SMILES	H9c2 protect	Neddylation inh	GRK2 inh	HDAC3 inh
O=C(CNC(=O)c1cccc(F)c1)N/N=C/c1cc(Br)ccc1OC(=O)/C=C/c1ccco1	56.6	–	·	·
COc1cccc(/C=N/NC(=O)C(=O)NCc2cccnc2)c1O	79	–	–	–
CCN(CC(=O)Nc1ccc(OC)cc1)C(=O)CCc1nc2ccccc2c(=O)[nH]1	89.9	–	–	–
O=C(/C(Br)=C/Nc1cc(Cl)ccc1Cl)C(F)(F)F	–	–	86	–
COc1cccc(-c2cnc3c(NC(C)=O)cc(-c4cc(OC)c(OC)c(OC)c4)cn23)c1	57	–	·	·
O=c1oc2c(O)c(O)cc3c(=O)oc4c(O)c(O)cc1c4c23	–	–	84	–
Cc1csc(/C(=N/OC(=O)c2ccco2)C(N)=O)n1	–	–	–	28
COc1ccc(-n2nc(C(=O)NCC(=O)N(C)Cc3ccccc3)c3ccccc3c2=O)c(OC)c1	–	–	–	–
CC1CC(C)(C)CC2(C1)NC(=O)N(CC(=O)N1CCN(S(=O)(=O)c3ccc(F)c(F)c3F)CC1)C2=O (stereo not drawn)	–	–	·	·
CC(C)c1ccccc1NC(=O)COC(=O)c1c2c(nc3ccccc13)CCN(Cc1ccccc1)C2	66	–	–	–
Cn1cc(C(=O)c2ccc(Cl)cc2Cl)cc1C(=O)N/N=C(\N)COc1ccc(Cl)cc1	96	–	–	–
CC(C)(C)C(=O)Nc1cccc(OC(F)(F)C(F)Cl)c1 (stereo not drawn)	–	–	–	–
COc1ccc(C(=O)NC2CC2)cc1OC1CCN(Cc2ccc(F)cc2F)CC1	–	–	–	–
COc1ccccc1NC(=O)Cn1cnc2sc(C)c(S(=O)(=O)N3CCCCC3)c2c1=O	–	–	–	–
COc1ccc(S(=O)(=O)Nc2ccccc2C(=O)NCc2cccnc2)cc1C	–	40	–	–
Cc1cc(NC(=O)c2cccs2)cc(-c2nc3ncccc3o2)c1O	58	–	–	–
COc1cc(-c2cc(NC=O)c3ncc(-c4ccc(C(C)=O)cc4)n3c2)ccc1O	83	–	·	·
N#CC1(C#N)COC23CCCCC2C1(C#N)C(=N)O3 (stereo not drawn)	–	42	–	–
COc1ccccc1CNC(=O)c1ccncc1	–	–	–	–
Cc1cc(C)n(Cc2ccc(C(=O)NCc3ccco3)o2)n1	–	–	–	–
Cc1noc(C)c1COc1ccc(C(=O)OCC(=O)Nc2cccc(S(=O)(=O)N3CCOCC3)c2)cc1	–	–	–	–
CS(=O)(=O)N(CC(=O)N1CCN(c2ccccc2F)CC1)C1CCCCC1	–	–	–	–
COc1ccc(/C=C/c2ccc3cccc(O)c3n2)cc1Br	62.0	–	–	–
CCCCCOc1ccc(C(=O)CCC(=O)N2CCCC2)cc1	–	–	–	–
CCOc1cc(CN2CCC(CO)(Cc3cccc(C(F)(F)F)c3)CC2)ccc1OC	–	–	–	–
COC(=O)c1cc2c(C)c(C)c3ccccn3c-2c1C(=O)OC	62	–	–	–
O=C(Nc1ccc(C(F)(F)F)cc1)c1csc(-c2ccncc2)n1	–	–	–	–
CC(C)N(C(=O)[C@H]1C[C@H](CC(=O)NCc2ccco2)C(=O)N2CCc3c([nH]c4ccc(Cl)cc34)[C@]12C)C(C)C	–	–	–	·
O=C(O)c1ccccc1NS(=O)(=O)c1ccc2c(c1)OCCO2	–	43	–	–

Compound activity: PubChem BioAssay, several laboratories
